PubChem BioAssay (NCI)
Compounds without any hit were thinned out: in the full panel of roughly 83,000, 20% have a hit.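 Assay: single dose, 48 h. Readout: percent growth (0 = no net growth; negative = cell death). Active: <10.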 Values without a mark were called inactive. Calls of active or inactive are those of the source.

tested on: NCI-H322M lung; assay: NCI-60 one-dose screen, 48 h (100 = growth as untreated, 0 = no growth, -100 = all killed); conditions: 10 µM unless noted
Description: Growth inhibition of the NCI-H322M human Non-Small Cell Lung tumor cell line is measured as a screen for anti-cancer activity. Cells are grown in 96 well plates and exposed to the test compound for 48 hours. Compounds are tested at a single concentration, which is 10^-5 M for most compounds. The reported endpoint is percent growth (GI% or GIPRCNT), where numbers from 0 - 100% represent growth inhibition, and numbers from -100% - 0 represent cell death. For example, a value of 40 represents 60% growth inhibition. A value of 0 means no net growth occurred over the course of the experiment. A value of -40 indicates 40% of cells at the beginning of the experiment died by the end of the experiment. A value of -100 means all cells are dead at the end of the experiment.
NCI-60 Human Tumor Cell Lines Screen was performed using the standard one-dose NCI protocol, which is described in more detail at https://dtp.cancer.gov/discovery_development/nci-60/default.htm.
Compounds with GIPRCNT values below 10 were considered active. Activity score was based on GIPRCNT using the following formula: […]
Score is 0 for GIPRCNT values of 100 or above, 50 for GIPRCNT values of 0, and 100 for GIPRCNT values of -100.

Question: With `COC(=O)CCc1c[nH]c2ccc(N(CCCl)CCCl)cc12` as the compound, how does the growth read?
Answer: 95.1%

Question: How did the growth turn out when `Nc1ncnc2n[nH]nc12` was run?
Answer: 42.3%

Question: With `Fc1ccc(C2=CCNCC2)cc1` as the compound, how does the growth read?
Answer: 111%

Question: `COc1ccc(/C=C\c2cc(OC)c(OC)c(OC)c2)c(NS(=O)(=O)c2ccc(F)cc2)c1O` was tested. Which growth did it give?
Answer: 53.6%

Question: With `COc1ccc(C(=O)c2cc(OC)c(OC)c(OC)c2)cc1OC(C)=O` as the compound, how does the growth read?
Answer: 42%

Question: For `CN[C@@]1(c2ccccc2Cl)CCCC[C@@H]1NCC1CCCO1` (stereo not given in full), which growth is on record?
Answer: 94.1%

Question: Which growth does the source give for `COC(C(=O)[C@@H](O)[C@@H](C)O)[C@@H]1Cc2cc3cc(O[C@H]4C[C@@H](O[C@H]5C[C@@H](O)[C@H](O)C(C)O5)[C@H](O)C(C)O4)c(C)c(O)c3c(O)c2C(=O)[C@H]1O[C@H]1C[C@@H](O[C@H]2C[C@@H](O[C@H]3C[C@@H](O)[C@@H](O)C(C)O3)[C@@H](O)C(C)O2)[C@H](O)C(C)O1` (stereo not given in full) here?
Answer: 14%

Question: `Nc1cc2nc3ccccc3nc2cc1N` was tested. Which growth did it give?
Answer: 99.4%

Question: With `CC1=C(CN)C2=C(C)C3(CC3)[C@@](C)(O)C(=O)C2=C1` as the compound, how does the growth read?
Answer: 91.6%

Question: `O=C1C=C(N2C3C4CCC(C4)C32)C(=O)C=C1c1ccccc1` (stereo not given) was tested. Which growth did it give?
Answer: 107%

Question: With `CC(C)=CCc1c(O)c(C(=O)CC(C)C)c(O)c2c(-c3ccccc3)cc(=O)oc12` as the compound, how does the growth read?
Answer: 63.2%

Question: `CC[C@H](C)[C@H](NC(=O)[C@H]1CCCCN1C)C(=O)N(C)[C@H](C[C@@H](OC(C)=O)c1cccc(C(=O)N[C@@H](Cc2ccccc2)C[C@H](C)C(=O)O)n1)C(C)C` was tested. Which growth did it give?
Answer: 45.2%

Question: Which growth does the source give for `C=CCCCCCCCCC(=O)[O-].C=CCCCCCCCCC(=O)[O-].[Zn+2]` here?
Answer: 103%

Question: How did the growth turn out when `COc1cccc(C=NC(Cc2cnc[nH]2)C(=O)O)c1O` (stereo not given) was run?
Answer: 95.5%

Question: With `O=C1C=C2C(=CCOC2O)O1` (stereo not given) as the compound, how does the growth read?
Answer: 101%

Question: How did the growth turn out when `CC[C@H](C)[C@H](NC(=O)N[C@@H](C)c1ccccc1)C(=O)N(C)[C@H](C[C@@H](OC(C)=O)c1nc(C(=O)N[C@@H](Cc2ccccc2)C[C@H](C)C(=O)OC)cs1)C(C)C` was run?
Answer: 51.2%

Question: Which growth does the source give for `O=P(Oc1ccc(Cl)cc1)(N1CC1)N1CC1` here?
Answer: 99.6%

Question: For `CCCCCCCC(=O)OCC(=O)[C@]1(O)Cc2c(O)c3c(c(O)c2[C@@H](OC2CC(N)C(O)C(C)O2)C1)C(=O)c1c(OC)cccc1C3=O` (stereo not given in full), which growth is on record?
Answer: -72.8% (active)

Question: Which growth does the source give for `CCOC(=O)[C@@H](C)C[C@H](Cc1ccccc1)NC(=O)c1csc([C@@H](C[C@H](C(C)C)N(C)C(=O)[C@@H](NC(=O)[C@H]2CCCCN2C)C(C)(C)C)OC(C)=O)n1` here?
Answer: 27.3%

Question: How did the growth turn out when `Cc1ccc(N2COOC3(OOC2)C2CC4CC(C2)CC3C4)cc1` was run?
Answer: 98.7%

Question: Which growth does the source give for `Brc1ccc2c(c1)c(-c1nc(-c3c[nH]c4ncccc34)cs1)cn2CCN1CCCCC1` here?
Answer: 65.6%

Question: Which growth does the source give for `COc1cc2c(cc1OCCCn1c(-c3ccccn3)nc3ccccc31)N=C[C@@H]1CCCN1C2=O` here?
Answer: 25.7%

Question: With `COC(=O)[C@@H](NC(=O)c1cn(CCC2CCCCC2)c2ccccc12)C(C)(C)C` as the compound, how does the growth read?
Answer: 83.7%

Question: Which growth does the source give for `CN(C)C(=O)Oc1ccc(Br)cc1` here?
Answer: 86.1%

Question: With `Clc1ccc2nnnn2n1` as the compound, how does the growth read?
Answer: 85.2%

Question: How did the growth turn out when `O=C(O)C(O)C(O)C1[O][Sb]([c]2ccc([N+](=O)[O-])cc2)[O]C1CO` (stereo not given) was run?
Answer: 102%

Question: `CC(=O)OC1CCC2(C)C(CCC3C2CC(=O)C2(C)C3CC(Sc3ccc(N(CCCl)CCCl)cc3)C2C(C)=O)C1` (stereo not given) was tested. Which growth did it give?
Answer: 104%

Question: `COc1cc(C=Nc2cccc(Br)c2)ccc1N(CCCl)CCCl` was tested. Which growth did it give?
Answer: 132%

Question: For `CC12CCC3C(CCC4=CC(=O)CCC43CF)C1CCC2=O` (stereo not given), which growth is on record?
Answer: 102%

Question: Which growth does the source give for `O=C(N/N=C\c1ccc(N(CCCl)CCCl)cc1Cl)c1cccnc1` here?
Answer: 133%

Question: For `CCCCCCCCCCCCNC(c1ccccc1)C(O)c1ccccc1` (stereo not given), which growth is on record?
Answer: 88.2%

Question: How did the growth turn out when `O=C1C2C(C(=O)[N]1[Hg][c]1ccccc1)C1(Cl)C(Cl)=C(Cl)C2(Cl)C1(Cl)Cl` (stereo not given) was run?
Answer: 45.1%

Question: `OCCNC(Cc1ccccc1)c1ccc2c(c1)OCO2` (stereo not given) was tested. Which growth did it give?
Answer: 98.4%

Question: How did the growth turn out when `COP(=S)(N1CC1)N1CC1` was run?
Answer: 100%

Question: Which growth does the source give for `C=CC[n+]1ccc(-c2cc[n+](CC=C)cc2)cc1` here?
Answer: 95.7%

Question: How did the growth turn out when `O=C(Nc1ccc(Cl)cc1)Nc1nccs1` was run?
Answer: 40.6%

Question: With `O=C1OCCC1Br` (stereo not given) as the compound, how does the growth read?
Answer: 97.7%

Question: With `CC(=O)OC[C@]1(C)C=C2C(=O)[C@](C)(O)C3(CC3)C(C)=C2[C@H]1OC(=O)N(C)CCN(C)C(=O)OC(C)(C)C` as the compound, how does the growth read?
Answer: 12.4%

Question: Which growth does the source give for `O=C1C(=Cc2cn(Cc3ccccc3)c3ccccc23)C(=O)N(Cc2ccccc2)C(=O)N1Cc1ccccc1` here?
Answer: 105%

Question: `CCN(CC)c1ccc2c(c1)OC(N)=C(C#N)C2c1cc(OC)c2c(c1)OCO2` (stereo not given) was tested. Which growth did it give?
Answer: 47.1%
